Screening results: PubChem, several laboratories
HSV replic up: increases HSV replication in cells; 0.005% of 220,000 active; AID 1956; maximum fold increase; HSV replication augmentation in cells, fold increase; in the data active means maximum fold increase above about 1.5; tested in PC3 cells
TNF necrop inh: TNF-alpha cell death inhibition in Jurkat FADD-/- cells. Jurkat FADD-/- TNF necroptosis rescue, ATP luminescence, 24 h; 0 = TNF only, 100 = no-TNF cells. activation (protection from cell death), % at 10 µM. 0.068% of 220,000 active;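 active means activation, meaning protection from cell death, of at least 50% relative to plate controls; inactive means activation below 50%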;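 further: necroptosis triggered by 40 ng/mL TNF-alpha added together with compound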
Calpain2 inh: calpain II (pig) inhibition | purified calpain II, fluorogenic peptide substrate, 30 min | inhibition, % at 16 µM | 0.37% of 220,000 active | AID 1236;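 active means inhibition above about 50%, limit read from the data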
L929 necroptosis: blocks zVAD induced death of L929 cells; L929 zVAD necroptosis rescue, ATP luminescence, 24 h; with zVAD 60 µM; viability rescue, % at 10 µM; 0.38% of 220,000 active;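 active means activation, scaled between plate controls, above about 75%, limit read from the data; inactive means activation under that limit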;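 further: 0% = zVAD with DMSO and 100% = DMSO alone without zVAD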
* marks the source's active call; other numbers are inactive results; i = inactive; . = not tested or not shown. The list is not random: actives were taken first. Their share in the collection is about 0.77%.

SMILES	HSV replic up	TNF necrop inh	Calpain2 inh	L929 necroptosis
Cc1ccc(CCNC(=O)CNC(=O)c2cccs2)cc1	i	1	28	0
O=C(OCc1nnc(-c2ccccc2)o1)c1ccc2c(c1)OCO2	i	-2	72*	0
CC(NC(=O)c1ccc2c(c1)OCO2)C(c1cccs1)N1CCN(c2ccccc2)CC1 (stereo unspecified)	i	1	-13	-1
c1ccc(N2CCN(c3ncnc4scc(-c5cccs5)c34)CC2)cc1	i	1	54*	0
Cc1ccc(NC(=O)CN2C(=O)/C(=C3\SC(=S)N(C4CCS(=O)(=O)C4)C3=O)c3ccccc32)cc1 (stereo unspecified)	i	-10	67*	3
C=CCn1c(=O)[nH]c2cc(C(=O)N3CC=C(c4ccccc4)CC3)ccc2c1=O	i	-1	-60	2
CN1CCN(C(=O)C2CCN(c3ncc(C(F)(F)F)cc3Cl)CC2)CC1	i	2	-2	3
CCn1c([N+](=O)[O-])nc2c1c(=O)[nH]c(=O)n2C	i	51*	-21	-2
Cc1cccc(N=C2NC(=O)/C(=C\c3cccs3)S2)c1	i	0	17	1
Cc1ccc(C(=O)N(Cc2ccccc2)C(C)(C)C)cc1C	i	1	50*	-1
CCCc1cc(-c2n[nH]c(=S)n2CC(C)C)cs1	i	0	50*	0
O=C1NC(=Nc2ccccc2)S/C1=C/c1cccs1	i	2	106*	0
COc1cccc(C(=O)Nc2cccc(-c3nnc(-c4ccco4)o3)c2)c1	i	-7	56*	1
CC(C)Cn1c(N)c(C(=O)COC(=O)c2ccncc2)c(=O)n(C)c1=O	i	-3	-17	0
CCOC(=O)C1CCN(CCC(=O)Nc2ccc(C)c(C)c2)CC1	i	2	-24	0
CNC(=S)N(CCc1c(C)[nH]c2ccc(C)cc12)Cc1ccco1	.	-4	-11	2
CCOc1cc(CNc2ccc(O)cc2)cc(Br)c1OCc1ccccc1F	i	-21	73*	1
CC(=O)Nc1nc(C)c(-c2csc(Nc3ccccn3)n2)s1	i	-17	-34	72
N#CC(C#N)=C1C=CC=CN1/C(=C\c1ccco1)C(=O)c1ccc(Br)cc1	i	62*	-45	-2
C=CCN(CC=C)c1ccc(N2C(=O)C3CCCCC3C2=O)cc1[N+](=O)[O-] (stereo unspecified)	i	0	38	1
CCOC(=O)c1ccc(NC(=O)Cn2c(-c3nonc3N)nc3ccccc32)cc1	i	0	59*	0
CC(C)(C)c1ccc(C(=O)Nc2cccc([N+](=O)[O-])c2)cc1	i	0	50*	18
Cc1ccc(C(=O)NNC(=O)c2ccc3ncccc3c2)cc1	i	0	52*	1
CC(=O)N(Cc1ccccc1)Cc1cn(CCC#N)nc1-c1cccc([N+](=O)[O-])c1	i	0	-12	-1
C(/C=C/c1ccccc1)=N/N1CCN(c2ccccc2)CC1	i	-2	-22	0
SMILES	HSV replic up	TNF necrop inh	Calpain2 inh	L929 necroptosis
COc1ccc(NC(=S)N(CCCN2CCOCC2)Cc2cn(C)c3ccccc23)cc1	i	-2	54*	.
Cc1cccc(Oc2ccc(S(=O)(=O)N3CCCCC3)cc2N)c1	i	-1	45	1
O=[N+]([O-])c1cnccc1Nc1cccc(F)c1	i	-3	-1	0
Cc1cc(C)cc(NC(=O)N2CCCN(Cc3c(F)cccc3Cl)CC2)c1	i	5	23	1
CCn1nc(C(=O)OCC(=O)c2c[nH]c3ccccc23)c2ccccc2c1=O	i	-3	56*	2
C/C(N)=C(/C#N)C(=O)CSc1nnc(COc2ccccc2Cl)o1	i	-1	103*	0
CC(C)c1onc(C(=O)Nc2cccc(Cl)c2)c1[N+](=O)[O-]	i	0	84*	1
COc1cc(/C=C2\SC(=O)N(c3cccc(Cl)c3)C2=O)cc([N+](=O)[O-])c1O	i	-1	66*	-1
COCCNc1ccc(N2C(=O)C3CCCCC3C2=O)cc1[N+](=O)[O-] (stereo unspecified)	i	0	43	1
COc1ccc(S(=O)(=O)N2CCCC2C(=O)n2nc(C)cc2C)cc1 (stereo unspecified)	i	-1	28	1
COC(=O)c1cn(NC(=O)c2ccc([N+](=O)[O-])cc2Cl)c(=O)c2ccccc12	i	0	26	0
CC(C)NC(=O)C1CCCN(S(=O)(=O)c2cccs2)C1 (stereo unspecified)	i	0	26	0
CCOC(=O)c1cnc(-n2nc(C)cc2C)nc1Nc1ccccc1OC	i	0	-21	0
COc1ccc(Cn2c(=O)c3c(nc(NCCO)n3C)n(C)c2=O)cc1	i	-1	18	1
O=C(OCc1ccccc1)C1=NNC2C(=O)N(Cc3ccccc3)C(=O)C12 (stereo unspecified)	i	0	38	0
O=C(N/N=C1/CCCc2ccccc21)c1cc([N+](=O)[O-])cc([N+](=O)[O-])c1	i	1	74*	1
O=C(NCc1c(Cl)cccc1Cl)c1ccc2nnsc2c1	i	58*	-6	0
O=C(Nc1ccc(OC(=O)c2ccccc2)c(-c2nc3ccccc3s2)c1)c1ccccc1	i	-4	64*	0
COc1cc(-c2n[nH]c(=S)n2/N=C/c2cccn2C)cc(OC)c1OC	i	-1	-3	-1
COc1ccc(-c2cc(C(=O)N3CCCc4ccccc43)no2)cc1	.	-1	53*	0
CC1(C)Oc2ccc3ccc(=O)oc3c2-c2cn[nH]c21	i	-7	-98	75*
COc1ccc(N2C(=O)N(Cc3cccc(F)c3)c3ccccc3S2(=O)=O)cc1	i	0	63*	-2
Cc1cccc(NC(=O)NCc2ccc3[nH]c(C)cc3c2)c1	i	2	97*	0
COc1cccc(C=NCCNC(=O)c2nonc2N)c1O	i	-1	101*	0
Cc1cc(CN(C)Cc2c(C(=O)N3CCCCCCC3)nc3ccc(Cl)cn23)n[nH]1	i	1	-10	0
CCC(=O)n1nc(-c2cccnc2)nc1NCc1ccc(OC)cc1	i	0	18	1
Nn1c(Cc2cccc3ccccc23)nnc1SCc1c(Cl)cccc1Cl	i	1	17	0
COc1cccc(NC(=S)NCCC(c2ccccc2)c2ccccc2)c1	i	-12	56*	0
COc1ccc(NC(=O)c2cc(-c3cccnc3)nc3c(C)c(C)ccc23)c(OC)c1	i	-16	-67	0
CC(C)c1ccc(-c2noc(C3CCCN(C(=O)c4ccc(F)cc4F)C3)n2)cc1 (stereo unspecified)	i	-8	77*	0
